Test results as given in ChEMBL document CHEMBL1201862, “PubChem BioAssay data set” (2004).

Target: Beta Lactamase (Pseudomonas aeruginosa) (UniProt Q932Y6)
Assay: Late stage assay provider results from the probe development efforts to identify selective inhibitors of VIM-2 metallo-beta-lactamase: VIM-2-transformed E. coli growth inhibition in the presence of imipenem (synergy).
Assay type: functional; call rule not given here

## O=c1[nH]c2c(s1)[C@H](c1cccnc1)[C@H]1C3CC[C@@H](C3)[C@H]1S2
  MIC: > 100 µM (active)
